Test [1] is described as follows: A High-Content qHTS Against Drug Library for the Identification of Small Molecules that Inhibit DYT1 Early Onset Primary Dystonia-Associated Cell Pathology (AID 1645839; calls by dose curve; note: potency is the fitted concentration of half-maximal effect). In a few lines: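 High-content imaging quantified EGFP-TorsinA mislocalization in HEK293-derived cells inducibly expressing DYT1 mutant torsinA, after 48 h exposure to compound given together with tetracycline induction. Cell count served as a toxicity channel alongside %pathology.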

Test [2] addresses Cytochrome P450 2D6 (Homo sapiens) (UniProt P10635). As to the kind of experiment: Cytochrome P450 family 2 subfamily D member 6 (CYP2D6) small molecule antagonists: luciferase biochemical (cell-free) qHTS assay (AID 1645840; active = well fitted curve in the direction sought with a large enough effect in the repeat runs; an effect the other way counts as inactive or inconclusive; note: nearly all actives have a fitted effect of over 55% in size; note: potency is the fitted concentration of half-maximal effect; for activity change, negative = inhibition: series mostly up to about 57 µM; % is set by controls: 0 for no effect and ±100 for the full control effect). In outline:
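P450-Glo CYP2D6 system: proluciferin substrate converted by enzyme to luciferin, read by luminescence proportional to activity. Enzyme-substrate mix with compound 10 min at room temperature, then NADPH regeneration 1 h before detection reagent.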
A general note: qHTS replaces the single test concentration by a dilution series.

In test [3] the target is Cytochrome P450 2C9 (Homo sapiens) (UniProt P11712). As to the kind of experiment: Cytochrome P450 family 2 subfamily C member 9 (CYP2C9) small molecule antagonists: luciferase biochemical (cell-free) qHTS assay (AID 1645842; active = well fitted curve in the direction sought with a large enough effect in the repeat runs; an effect the other way counts as inactive or inconclusive; note: nearly all actives have a fitted effect of over 55% in size; note: potency is the fitted concentration of half-maximal effect; for activity change, negative = inhibition: series mostly up to about 57 µM; % is set by controls: 0 for no effect and ±100 for the full control effect). In outline: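 P450-Glo CYP2C9 system: proluciferin substrate with enzyme in mix containing 0.4% BSA, 10 min at room temperature, then NADPH regeneration solution added and incubated 1 h at 37C. Detection reagent stopped reaction; luminescence read after 20 min as RLU.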

A short description of test [4]: Primary qHTS for inhibitors of nuclear receptor binding SET domain protein 2 (NSD2) in an RCH-ACV wild type WT cells (2C) (AID 1645877). Note: nearly all actives have a fitted effect of over 70% in size. Note: potency is the fitted concentration of half-maximal effect.
A short description of test [5]: Primary qHTS for inhibitors of nuclear receptor binding SET domain protein 2 (NSD2) in an isogenic RCH-ACV NSD2 p.E1099K mutant (9B) (AID 1645876). Note: nearly all actives have a fitted effect of over 70% in size. Note: potency is the fitted concentration of half-maximal effect.
The nature of test [6]: NCATS anti-infectives library activity on the primary C. elegans qHTS viability assay (AID 1745855; calls by dose curve; note: potency is the fitted concentration of half-maximal effect). In outline:
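GFP read-out by 488 nm laser cytometry at day 0, 3 and 7, gated on object perimeter, area and peak intensity, scored viability of PE254-GFP-FLuc worms exposed to compound in S medium with bacterial capsules at 21 °C.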

Test [7] has as its target Rap guanine nucleotide exchange factor 3 (Homo sapiens) (UniProt O95398). As to the kind of experiment: Confirmatory qHTS for antagonist of cAMP-regulated guanine nucleotide exchange factor 3 (EPAC1) (AID 1645880).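 Note: plate controls were DMSO only for no effect and full effect of the ATA control for full effect; nearly all actives have a fitted effect of over 55% in size.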 In a few lines:
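Released BODIPY-GDP fluoresces less than Rap1-bound BODIPY-GDP; the signal is followed at 480/540 nm at 5-min intervals over 30 min, after 5 min at room temperature. Reactions contain 100 nM EPAC1, 250 nM RAP1B-BODIPY-GDP and 50 uM GDP; results are normalized to ATA and DMSO.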

Test [8] has the same target. As to the kind of experiment: Confirmatory qHTS for agonist of cAMP-regulated guanine nucleotide exchange factor 3 (EPAC1) (AID 1645881).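 Note: EPAC1 catalysed release of BODIPY-GDP from Rap1B seen as fluorescence loss; 100% = effect of cAMP agonist control; nearly all actives have a fitted effect of over 75% in size.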
In test [9] the target is Rap guanine nucleotide exchange factor 4 (Homo sapiens) (UniProt Q8WZA2). As to the kind of experiment: Confirmatory qHTS for agonist of cAMP-regulated guanine nucleotide exchange factor 4 (EPAC2) (AID 1645884).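 Note: nucleotide exchange releases bodipy-GDP from Rap1 and this lowers its fluorescence; % is set by controls: 0 for no effect and ±100 for the full control effect; nearly all actives have a fitted effect of over 65% in size.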
The target is the same in test [10]. As to the kind of experiment: Confirmatory qHTS for antagonist of cAMP-regulated guanine nucleotide exchange factor 4 (EPAC2) (AID 1645885). Note: % is set by controls: 0 for no effect and ±100 for the full control effect; nearly all actives have a fitted effect of over 25% in size.
The target of test [11] is Rap guanine nucleotide exchange factor 3 (Homo sapiens) (UniProt O95398). As to the kind of experiment: Counterscreen qHTS for antagonist of cAMP-regulated guanine nucleotide exchange factor 3 (EPAC1) (AID 1645888). Note: % of control where 0% means no effect. In a few lines:
(§1)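 Rap1B-BODIPY-GDP 250 nM + GDP 50 uM; cpds 7-pt, final 9.74 nM–152 uM (activator mode) or from 7.32 nM upwards (inhibitor mode); RT; FI 480/540 nm at 5 and 30 min, then ± cAMP, reread.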
Background: A counterscreen serves to expose hits that act by an unwanted route or on another target.

For test [12] the target is unchanged. As to the kind of experiment: Counterscreen qHTS for agonist of cAMP-regulated guanine nucleotide exchange factor 3 (EPAC1) (AID 1645889). Note: potency is the fitted concentration of half-maximal effect; nearly all actives have a fitted effect of over 40% in size. In outline:
as §1

The nature of test [13]: Viability counterscreen for antagonist of constitutive androstane receptor (CAR) against the NCATS DSHEA and TCM libraries (AID 1794837).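 Note: compound exposure lasted 24 h before viability reading; 0% is about no effect.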 In a few lines:
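HepG2-CYP2B6-hCAR cells, 2,500/well, were exposed 24 hr at 37C to substances together with 48 uM CITCO (final). Viability was read as CellTiter-Fluor fluorescence (Ex/Em 405/540 nm) after 1 hr.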

In test [14] the target is Cytochrome P450 3A4 (Homo sapiens) (UniProt P08684). As to the kind of experiment: Cytochrome P450 family 3 subfamily A member 4 (CYP3A4) small molecule antagonists: luciferase qHTS assay (AID 1645841; active = well fitted curve in the direction sought with a large enough effect in the repeat runs; an effect the other way counts as inactive or inconclusive; note: nearly all actives have a fitted effect of over 45% in size). In a few lines: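 Luminescent CYP3A4 activity readout: compounds plus enzyme-substrate mix 10 min at room temperature, reaction started with NADPH regenerating system for 1 h, stopped with detection reagent, read after 20 min. Ketoconazole served as control.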

“And” between values parts separate entries of the source, which are not always exact repeats. Equal entries are not always repeated. Inconclusive results are not listed. Values without a mark were called inactive. The source made the active and inactive calls. Unless noted, calls come from the whole dose curve; as a rule, active = well fitted curve in the direction sought with a large enough effect; inconclusive = small, poorly fitted or top-dose-only effect, or another doubt; inactive = no such curve, though single readings can be large; an effect the other way counts as inactive or inconclusive.

Sequence of Cytochrome P450 2C9 (Homo sapiens) (P11712 whole entry, looked up): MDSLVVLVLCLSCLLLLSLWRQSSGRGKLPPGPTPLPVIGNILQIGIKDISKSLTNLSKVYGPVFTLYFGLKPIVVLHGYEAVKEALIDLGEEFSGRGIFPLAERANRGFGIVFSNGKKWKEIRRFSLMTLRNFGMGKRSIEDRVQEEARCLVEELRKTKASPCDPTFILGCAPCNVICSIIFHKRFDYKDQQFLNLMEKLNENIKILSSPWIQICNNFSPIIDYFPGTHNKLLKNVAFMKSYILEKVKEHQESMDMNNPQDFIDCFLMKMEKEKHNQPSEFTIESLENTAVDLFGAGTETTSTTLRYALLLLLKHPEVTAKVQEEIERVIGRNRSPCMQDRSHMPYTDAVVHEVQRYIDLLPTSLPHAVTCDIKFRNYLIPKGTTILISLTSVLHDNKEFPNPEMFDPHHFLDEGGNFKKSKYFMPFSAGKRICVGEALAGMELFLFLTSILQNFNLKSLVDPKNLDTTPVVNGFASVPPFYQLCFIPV
Sequence of Cytochrome P450 2D6 (Homo sapiens) (P10635 whole entry, looked up): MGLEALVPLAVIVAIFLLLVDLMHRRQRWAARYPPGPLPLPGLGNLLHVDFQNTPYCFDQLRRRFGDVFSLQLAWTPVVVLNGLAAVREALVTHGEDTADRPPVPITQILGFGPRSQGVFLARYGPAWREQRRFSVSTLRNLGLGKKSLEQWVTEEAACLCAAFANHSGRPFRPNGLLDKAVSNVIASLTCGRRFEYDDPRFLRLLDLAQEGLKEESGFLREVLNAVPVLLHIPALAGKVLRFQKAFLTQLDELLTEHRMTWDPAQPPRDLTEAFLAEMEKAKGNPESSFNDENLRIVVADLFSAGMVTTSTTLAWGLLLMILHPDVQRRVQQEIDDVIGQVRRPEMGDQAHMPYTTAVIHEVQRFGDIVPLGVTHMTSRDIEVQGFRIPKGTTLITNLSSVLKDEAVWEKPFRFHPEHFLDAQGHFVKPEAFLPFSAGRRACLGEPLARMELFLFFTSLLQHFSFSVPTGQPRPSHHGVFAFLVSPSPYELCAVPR
Sequence of Rap guanine nucleotide exchange factor 4 (Homo sapiens) (Q8WZA2 whole entry, looked up): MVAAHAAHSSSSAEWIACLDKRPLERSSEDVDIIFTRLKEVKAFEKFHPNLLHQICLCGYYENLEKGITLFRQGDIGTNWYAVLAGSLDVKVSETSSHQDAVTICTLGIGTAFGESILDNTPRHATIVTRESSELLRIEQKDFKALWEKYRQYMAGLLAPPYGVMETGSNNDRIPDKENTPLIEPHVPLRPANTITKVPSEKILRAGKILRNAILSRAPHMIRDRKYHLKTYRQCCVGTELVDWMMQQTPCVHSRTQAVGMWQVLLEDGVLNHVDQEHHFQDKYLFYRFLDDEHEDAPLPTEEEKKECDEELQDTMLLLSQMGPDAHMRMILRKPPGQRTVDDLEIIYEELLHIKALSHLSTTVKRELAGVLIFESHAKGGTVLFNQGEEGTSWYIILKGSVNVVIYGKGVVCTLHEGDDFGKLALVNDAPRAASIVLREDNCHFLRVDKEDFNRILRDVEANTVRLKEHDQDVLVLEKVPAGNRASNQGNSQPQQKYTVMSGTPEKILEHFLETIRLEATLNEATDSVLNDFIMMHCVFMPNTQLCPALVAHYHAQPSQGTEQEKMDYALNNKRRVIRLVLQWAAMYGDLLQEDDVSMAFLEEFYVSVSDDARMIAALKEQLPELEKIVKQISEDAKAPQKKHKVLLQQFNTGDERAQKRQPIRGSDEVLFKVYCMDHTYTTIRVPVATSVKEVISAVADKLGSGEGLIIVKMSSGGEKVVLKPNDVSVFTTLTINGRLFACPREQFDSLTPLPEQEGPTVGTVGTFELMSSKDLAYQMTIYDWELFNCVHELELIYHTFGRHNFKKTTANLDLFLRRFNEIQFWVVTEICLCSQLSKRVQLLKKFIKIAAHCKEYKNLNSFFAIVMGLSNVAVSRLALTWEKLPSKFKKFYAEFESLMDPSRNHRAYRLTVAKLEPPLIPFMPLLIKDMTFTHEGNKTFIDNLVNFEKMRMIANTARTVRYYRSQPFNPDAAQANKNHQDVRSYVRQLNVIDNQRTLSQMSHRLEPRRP
Sequence of Rap guanine nucleotide exchange factor 3 (Homo sapiens) (O95398 whole entry, looked up): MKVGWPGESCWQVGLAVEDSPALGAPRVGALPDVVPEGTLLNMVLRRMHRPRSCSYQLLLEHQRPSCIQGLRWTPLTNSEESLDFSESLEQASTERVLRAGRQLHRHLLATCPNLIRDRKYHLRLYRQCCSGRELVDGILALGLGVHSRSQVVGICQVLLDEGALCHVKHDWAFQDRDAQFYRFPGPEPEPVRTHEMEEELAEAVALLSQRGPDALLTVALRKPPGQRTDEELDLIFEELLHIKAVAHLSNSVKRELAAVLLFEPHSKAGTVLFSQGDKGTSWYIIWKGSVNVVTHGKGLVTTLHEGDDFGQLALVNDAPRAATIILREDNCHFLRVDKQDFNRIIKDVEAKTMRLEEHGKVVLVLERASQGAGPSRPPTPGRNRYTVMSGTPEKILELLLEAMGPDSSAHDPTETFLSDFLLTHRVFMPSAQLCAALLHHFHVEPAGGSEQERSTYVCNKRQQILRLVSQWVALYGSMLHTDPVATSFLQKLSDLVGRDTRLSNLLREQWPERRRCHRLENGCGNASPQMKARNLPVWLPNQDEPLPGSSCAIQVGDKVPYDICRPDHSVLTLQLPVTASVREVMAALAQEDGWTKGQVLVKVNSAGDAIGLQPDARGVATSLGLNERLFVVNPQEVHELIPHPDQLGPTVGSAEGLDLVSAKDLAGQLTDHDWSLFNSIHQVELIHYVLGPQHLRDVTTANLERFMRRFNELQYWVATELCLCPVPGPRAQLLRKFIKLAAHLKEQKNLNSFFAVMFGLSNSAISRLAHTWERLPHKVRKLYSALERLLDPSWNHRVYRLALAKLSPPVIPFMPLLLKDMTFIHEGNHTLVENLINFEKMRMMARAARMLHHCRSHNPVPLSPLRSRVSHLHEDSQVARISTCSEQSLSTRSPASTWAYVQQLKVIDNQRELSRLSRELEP
Sequence of Cytochrome P450 3A4 (Homo sapiens) (P08684 whole entry, looked up): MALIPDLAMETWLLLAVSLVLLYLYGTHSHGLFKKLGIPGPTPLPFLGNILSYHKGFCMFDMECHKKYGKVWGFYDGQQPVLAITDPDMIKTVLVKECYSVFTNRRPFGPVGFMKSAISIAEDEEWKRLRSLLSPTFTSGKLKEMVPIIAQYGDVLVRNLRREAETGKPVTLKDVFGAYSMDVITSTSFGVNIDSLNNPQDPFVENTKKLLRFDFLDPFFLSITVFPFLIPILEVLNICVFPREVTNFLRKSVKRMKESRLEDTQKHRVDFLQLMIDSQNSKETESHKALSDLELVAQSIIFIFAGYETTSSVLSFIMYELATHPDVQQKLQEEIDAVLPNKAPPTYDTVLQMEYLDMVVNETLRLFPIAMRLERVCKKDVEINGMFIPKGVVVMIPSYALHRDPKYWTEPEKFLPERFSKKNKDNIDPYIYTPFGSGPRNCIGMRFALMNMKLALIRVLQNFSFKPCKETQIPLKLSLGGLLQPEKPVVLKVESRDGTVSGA

`C[C@]12C=CC(=O)C=C1[C@@H](F)C[C@@H]1[C@@H]2[C@@H](O)C[C@@]2(C)[C@H]1CC[C@]2(O)C(=O)CO`: the Potency result in test [1], in test [2] and in [3] was “inactive” throughout. Further, in test [4], the Potency is 42.2 nM (active).
`CCN1CCC[C@H]1CNC(=O)c1c(OC)ccc(Br)c1OC`: the Potency entry in test [1], in [3], in test [5] and in test [4] was “inactive” each time.
Regarding `CCCCOc1ccc(C(=O)CCN2CCCCC2)cc1`, the Potency is 10 µM (active) in test [1], 4.9 µM (active) in [2], 15 µM (active) in [5] and 13300 nM (active) in test [4].
For `CC1(C)O[C@@H]2C[C@H]3[C@@H]4C[C@H](F)C5=CC(=O)C=C[C@]5(C)[C@H]4[C@@H](O)C[C@]3(C)[C@]2(C(=O)CO)O1` the same measures were “inactive”, “inactive”, “inactive” and 16.6 nM (active).
In the case of `CC(C)NC[C@@H](O)COc1cccc2ccccc12`, the Potency result in [1] and in test [3] was “inactive” each time.
Take `Cc1nc2n(c(=O)c1CCN1CCC(c3noc4cc(F)ccc34)CC1)CCC[C@H]2O`: the Potency entry in [1], in [3], in test [5] and in test [4] was “inactive” each time. Besides, the Potency in test [2] was 12 µM (active).
As for `CC1(C)O[C@@H]2[C@@H](CO[C@@]3(COS(N)(=O)=O)OC(C)(C)O[C@@H]23)O1`, the Potency entry in test [1], in test [2], in [3], in test [5], in test [4] and in test [6] was “inactive” in each case.
With `CCOC(=O)/C=C(C)/C=C/C=C(C)/C=C/c1c(C)cc(OC)c(C)c1C`, in test [1], the Potency entry is “inactive”. Besides, in [3], the Potency was 7.76 µM (active).
Turning to `COc1cccc2c1C(=O)c1c(O)c3c(c(O)c1C2=O)C[C@@](O)(C(C)=O)C[C@@H]3O[C@H]1C[C@H](N)[C@H](O)[C@H](C)O1`, the Potency is 1.58 µM (active) in test [1]; 13.8 µM (active) in [2]; 2.7 nM (active) and 18.6 nM (active) in test [5]; 2.4 nM (active) in [4]; 14.1 µM (active) in [12]; 5.78 µM (active) in test [6]. Also, the Potency result in test [3], in test [7], in test [9] and in [10] was “inactive” in each case. The call in test [8] was inactive. Moreover, the activity change, negative = inhibition in [11] was 47.7% [at 30.8 µM].
For the compound `Cc1cc(O)c(C(C)C)cc1Cl`, the Potency result in test [1], in test [5] and in [4] was “inactive” each time. Further, the Potency was 12.3 µM (active) in [2] and 21.9 µM (active) in test [3].
As to `CN(C)C(=S)SC(=S)N(C)C`, the Potency result in test [1] and in test [2] was “inactive” in each case. The Potency in [5] is 2.11 µM (active); in [4], 2990 nM (active).
For the compound `C/C=C/c1ccc(OC)cc1`, the Potency entry in [1], in test [2], in test [5] and in test [4] was “inactive” in each case. Further, the compound was classed as inactive in test [13].
With `COc1ccc(OC)c(C(O)CNC(=O)CN)c1` (stereo unspecified), the Potency result in [1], in test [2], in test [5] and in [4] was “inactive” each time.
In the case of `C[C@]12CCC(=O)C=C1[C@@H]1C[C@@H]1[C@H]1[C@@H]3[C@@H]4C[C@@H]4[C@@]4(CCC(=O)O4)[C@@]3(C)CC[C@@H]12`, the Potency result in test [1] and in test [3] was “inactive” each time.
Turning to `O=C(O)CNC(=O)c1ccccc1`, the Potency entry in test [1], in test [2], in test [3], in test [5] and in test [4] was “inactive” throughout.
On to `CCOC(=O)COc1ccc2c(C)c(CCN(CC)CC)c(=O)oc2c1Cl`, for which the Potency result in test [1], in test [3], in test [5] and in test [4] was “inactive” throughout. For the same compound, the outcome in test [14] was inactive.
As to `CC(=O)OCC(=O)[C@@]1(OC(C)=O)[C@@H](C)C[C@H]2[C@@H]3C[C@H](F)C4=CC(=O)C=C[C@]4(C)[C@@]3(F)[C@@H](O)C[C@@]21C`, the Potency entry in test [1] and in test [2] was “inactive” each time. In [4], the Potency was 18.8 nM (active).
Turning to `Cc1cc(=O)n(-c2ccccc2)n1C`, the Potency result in test [1], in [2], in test [5] and in test [4] was “inactive” each time.
Consider `CCN(CCCCOC(=O)c1ccc(OC)c(OC)c1)C(C)Cc1ccc(OC)cc1` (stereo unspecified), for which the Potency entry in [1] and in test [3] was “inactive” each time.
On to `C[C@H]1C[C@H]2[C@@H]3CCC4=CC(=O)C=C[C@]4(C)[C@@]3(Cl)[C@@H](O)C[C@]2(C)[C@@]1(O)C(=O)CO`, for which the Potency entry in test [1] was “inactive”. The Potency was 15.5 µM (active) in test [2], 17.4 µM (active) in [3] and 4.7 nM (active) in test [4].
On to `COc1c(C)c2c(c(O)c1C/C=C(\C)CCC(=O)O)C(=O)OC2`, for which the Potency entry in [1], in test [2] and in test [3] was “inactive” each time. Besides, the Potency in [5] was 66.8 nM (active) and 833 nM (active); in test [4] it was 53.1 nM (active) and 590 nM (active).
As to `CC(=O)[C@H]1CC[C@H]2[C@@H]3C[C@H](C)C4=CC(=O)CC[C@]4(C)[C@H]3[C@@H](O)C[C@]12C`, in test [1], the Potency entry was “inactive”. In addition, the Potency in [3] was 0.86 µM (active).
Consider `CC1=C(C(=O)O)N2C(=O)[C@@H](NC(=O)[C@H](N)c3ccc(O)cc3)[C@H]2SC1`, for which the Potency entry in test [1], in [2], in test [5] and in test [4] was “inactive” each time.
As to `O=C(N/N=C/c1ccccc1O)c1ccncc1`, the Potency result in [1] is “inactive”. In addition, the Potency in [3] was 4.36 µM (active); in test [5], 6.68 µM (active); in test [4], 23700 nM (active).
`O=c1ccc2ccccc2o1`: the Potency result in test [1], in [2], in test [3], in test [5], in [4] and in test [6] was “inactive” each time. Besides, the call in test [13] was inactive.
For the compound `CC(=O)OCC(=O)[C@@]1(O)[C@H](C)C[C@H]2[C@@H]3CCC4=CC(=O)C=C[C@]4(C)[C@@]3(F)[C@@H](O)C[C@@]21C`, the Potency entry in [1] and in test [2] was “inactive” in each case. Further, in [4], the Potency was 3.3 nM (active) and 12.9 nM (active).

(Values after PubChem BioAssay (NCATS).)
